In article PMC7862700, “An all-to-all approach to the identification of sequence-specific readers for epigenetic DNA modifications on cytosine”:

Experiments:
Experiment in all cases: DAPPL (digital affinity profiling via proximity ligation, sequencing); 10 mM Tris-HCl pH 7.5, 50 mM NaCl, 1 mM DTT, 4% glycerol, room temperature, 30 min; GST-TFs on glutathione beads, 16-mer random dsDNA library, 0.1% formaldehyde crosslink after washing; high values mean tight binding
[1] = biological target: T1, FLI1 (Homo sapiens, UniProt Q01543 1-452); details: protein: recombinant; tags: N-terminal GST; dsDNA, one strand shown
T1 sequence: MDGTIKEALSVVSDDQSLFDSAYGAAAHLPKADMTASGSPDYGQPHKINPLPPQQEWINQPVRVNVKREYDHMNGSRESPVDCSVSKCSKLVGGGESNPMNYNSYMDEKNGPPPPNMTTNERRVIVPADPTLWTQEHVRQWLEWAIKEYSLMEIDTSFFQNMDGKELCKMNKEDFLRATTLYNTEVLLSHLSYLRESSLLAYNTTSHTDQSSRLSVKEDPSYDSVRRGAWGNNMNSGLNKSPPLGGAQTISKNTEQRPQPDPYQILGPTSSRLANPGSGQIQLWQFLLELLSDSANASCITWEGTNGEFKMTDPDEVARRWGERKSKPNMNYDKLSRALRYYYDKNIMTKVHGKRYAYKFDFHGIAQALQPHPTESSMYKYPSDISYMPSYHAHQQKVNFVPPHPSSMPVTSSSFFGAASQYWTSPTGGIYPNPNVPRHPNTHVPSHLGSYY
Outline: (§1)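 Each value of binding signal is a hexamer's read frequency for a factor divided by the same hexamer's frequency in the tag-only sample. Barcoded, bead-captured GST fusions of human transcription factors made in yeast were pooled with that sample and incubated with 200 nmole of a random double-stranded 16-mer DNA library in Tris/NaCl/DTT/glycerol buffer at room temperature for 30 min. Washing, 0.1% formaldehyde crosslinking, proximity ligation, PCR and Illumina NextSeq500 sequencing followed.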

[2] = biological target: T2, ELK1 (Homo sapiens, UniProt P19419 1-428); details: protein: recombinant; tags: N-terminal GST; dsDNA, one strand shown
T2 sequence: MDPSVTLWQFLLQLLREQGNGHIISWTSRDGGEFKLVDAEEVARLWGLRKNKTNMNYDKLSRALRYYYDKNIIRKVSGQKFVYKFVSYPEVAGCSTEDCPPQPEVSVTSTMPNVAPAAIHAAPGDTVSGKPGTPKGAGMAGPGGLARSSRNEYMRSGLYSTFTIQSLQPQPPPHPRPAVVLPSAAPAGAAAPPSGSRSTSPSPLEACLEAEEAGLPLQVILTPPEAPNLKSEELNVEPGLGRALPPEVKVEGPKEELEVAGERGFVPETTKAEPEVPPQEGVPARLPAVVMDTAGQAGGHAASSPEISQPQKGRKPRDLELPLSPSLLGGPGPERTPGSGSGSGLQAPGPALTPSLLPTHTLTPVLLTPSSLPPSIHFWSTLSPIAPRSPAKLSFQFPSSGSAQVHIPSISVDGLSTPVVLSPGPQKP
Outline: as §1

[3] = biological target: T3, GABPA (Homo sapiens, UniProt Q06546 1-454); details: protein: recombinant; tags: N-terminal GST; dsDNA, one strand shown
T3 sequence: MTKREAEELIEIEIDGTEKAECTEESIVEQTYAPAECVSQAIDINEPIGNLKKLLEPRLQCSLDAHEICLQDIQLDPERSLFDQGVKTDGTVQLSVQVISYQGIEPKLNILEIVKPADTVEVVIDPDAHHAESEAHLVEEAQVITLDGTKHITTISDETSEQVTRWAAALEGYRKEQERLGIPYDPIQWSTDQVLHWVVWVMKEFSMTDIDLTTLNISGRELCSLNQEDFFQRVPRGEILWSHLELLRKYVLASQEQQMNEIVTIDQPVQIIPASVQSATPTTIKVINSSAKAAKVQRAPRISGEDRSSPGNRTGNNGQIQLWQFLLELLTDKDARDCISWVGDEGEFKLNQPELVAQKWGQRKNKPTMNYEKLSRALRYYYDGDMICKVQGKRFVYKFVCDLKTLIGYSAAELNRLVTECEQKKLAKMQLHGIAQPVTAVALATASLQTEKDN
Outline: as §1

[4] = biological target: T4, ERG (Homo sapiens, UniProt P11308 1-479); details: protein: recombinant; tags: N-terminal GST; dsDNA, one strand shown
T4 sequence: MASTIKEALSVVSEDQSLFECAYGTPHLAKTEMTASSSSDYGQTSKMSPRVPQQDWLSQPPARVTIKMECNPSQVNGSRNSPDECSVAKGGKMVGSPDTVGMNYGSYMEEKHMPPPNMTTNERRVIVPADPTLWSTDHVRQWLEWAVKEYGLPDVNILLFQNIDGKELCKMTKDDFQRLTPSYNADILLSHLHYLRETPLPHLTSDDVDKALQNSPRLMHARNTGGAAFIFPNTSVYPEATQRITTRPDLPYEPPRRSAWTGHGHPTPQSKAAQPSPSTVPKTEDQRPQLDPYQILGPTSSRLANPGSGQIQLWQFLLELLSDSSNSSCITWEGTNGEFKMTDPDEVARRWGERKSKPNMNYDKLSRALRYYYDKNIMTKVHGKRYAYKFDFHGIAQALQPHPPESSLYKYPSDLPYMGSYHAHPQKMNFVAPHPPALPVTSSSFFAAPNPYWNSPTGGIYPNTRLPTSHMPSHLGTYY
Outline: as §1

[5] = biological target: ELF1 (Homo sapiens, UniProt P32519 1-619); details: protein: recombinant; tags: N-terminal GST; dsDNA, one strand shown
Outline: as §1

[6] = biological target: T5, EHF (Homo sapiens, UniProt Q9NZC4 1-300); details: protein: recombinant; tags: N-terminal GST; dsDNA, one strand shown
T5 sequence: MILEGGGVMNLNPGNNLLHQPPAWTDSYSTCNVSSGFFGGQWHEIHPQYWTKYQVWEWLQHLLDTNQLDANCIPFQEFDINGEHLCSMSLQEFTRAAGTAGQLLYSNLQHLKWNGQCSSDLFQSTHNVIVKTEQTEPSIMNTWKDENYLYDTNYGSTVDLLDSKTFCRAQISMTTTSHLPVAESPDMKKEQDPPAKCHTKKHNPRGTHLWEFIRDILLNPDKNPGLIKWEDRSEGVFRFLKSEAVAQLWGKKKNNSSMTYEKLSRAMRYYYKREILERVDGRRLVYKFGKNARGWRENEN
Outline: as §1

[7] = biological target: SPI1 (Homo sapiens, UniProt P17947 1-270); details: protein: recombinant; tags: N-terminal GST; dsDNA, one strand shown
Outline: as §1

[8] = biological target: SPIB (Homo sapiens, UniProt Q01892 1-262); details: protein: recombinant; tags: N-terminal GST; dsDNA, one strand shown
Outline: as §1

[9] = biological target: T6, ELK3 (Homo sapiens, UniProt P41970 1-407); details: protein: recombinant; tags: N-terminal GST; dsDNA, one strand shown
T6 sequence: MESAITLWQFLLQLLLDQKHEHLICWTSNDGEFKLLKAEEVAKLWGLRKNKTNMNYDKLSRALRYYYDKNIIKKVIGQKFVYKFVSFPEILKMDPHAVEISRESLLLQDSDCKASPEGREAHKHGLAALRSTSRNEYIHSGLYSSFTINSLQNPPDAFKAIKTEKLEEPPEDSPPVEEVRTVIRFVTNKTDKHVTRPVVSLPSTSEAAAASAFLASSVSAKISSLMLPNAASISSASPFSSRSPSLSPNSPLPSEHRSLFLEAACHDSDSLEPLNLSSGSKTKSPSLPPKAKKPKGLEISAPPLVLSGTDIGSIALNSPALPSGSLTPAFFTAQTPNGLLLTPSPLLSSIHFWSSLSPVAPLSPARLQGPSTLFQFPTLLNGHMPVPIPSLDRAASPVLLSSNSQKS
Outline: as §1

[10] = biological target: T7, FEV (Homo sapiens, UniProt Q99581 1-238); details: protein: recombinant; tags: N-terminal GST; dsDNA, one strand shown
T7 sequence: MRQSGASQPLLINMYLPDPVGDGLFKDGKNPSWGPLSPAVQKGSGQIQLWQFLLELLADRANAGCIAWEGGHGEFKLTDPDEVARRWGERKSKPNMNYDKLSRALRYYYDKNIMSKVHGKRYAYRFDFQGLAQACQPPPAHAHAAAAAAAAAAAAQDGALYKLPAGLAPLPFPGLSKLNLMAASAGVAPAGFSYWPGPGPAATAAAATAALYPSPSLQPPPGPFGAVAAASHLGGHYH
Outline: as §1

[11] = biological target: ETV5 (Homo sapiens, UniProt P41161 1-510); details: protein: recombinant; tags: N-terminal GST; dsDNA, one strand shown
Outline: as §1

[12] = biological target: HSF1 (Homo sapiens, UniProt Q00613 1-529); details: protein: recombinant; tags: N-terminal GST; chain copies: 3; dsDNA, one strand shown
Outline: as §1

[13] = biological target: T8, SPIC (Homo sapiens, UniProt Q8N5J4 1-248); details: protein: recombinant; tags: N-terminal GST; dsDNA, one strand shown
T8 sequence: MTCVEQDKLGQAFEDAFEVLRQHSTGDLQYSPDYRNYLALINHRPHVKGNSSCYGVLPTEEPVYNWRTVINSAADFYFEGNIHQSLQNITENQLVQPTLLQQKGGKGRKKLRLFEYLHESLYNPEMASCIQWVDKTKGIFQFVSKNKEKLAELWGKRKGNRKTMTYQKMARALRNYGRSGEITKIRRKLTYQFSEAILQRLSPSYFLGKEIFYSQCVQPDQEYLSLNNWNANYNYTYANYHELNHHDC
Outline: as §1

[14] = biological target: ELF4 (Homo sapiens, UniProt Q99607 1-663); details: protein: recombinant; tags: N-terminal GST; dsDNA, one strand shown
Outline: as §1

[15] = biological target: T9, ELK4 (Homo sapiens, UniProt P28324-2 1-405); details: protein: recombinant; tags: N-terminal GST; dsDNA, one strand shown
T9 sequence: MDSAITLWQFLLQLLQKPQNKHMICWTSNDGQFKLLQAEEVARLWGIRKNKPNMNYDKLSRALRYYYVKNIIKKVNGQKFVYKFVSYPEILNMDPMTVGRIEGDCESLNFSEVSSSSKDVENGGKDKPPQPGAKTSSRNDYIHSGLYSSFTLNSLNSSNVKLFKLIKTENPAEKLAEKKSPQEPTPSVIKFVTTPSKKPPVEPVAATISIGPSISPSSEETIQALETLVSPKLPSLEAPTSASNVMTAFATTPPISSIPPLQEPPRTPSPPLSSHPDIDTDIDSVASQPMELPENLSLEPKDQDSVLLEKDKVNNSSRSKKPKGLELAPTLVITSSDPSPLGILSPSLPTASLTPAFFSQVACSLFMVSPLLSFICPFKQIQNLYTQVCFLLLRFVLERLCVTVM
Outline: as §1

[16] = biological target: T10, ETV2 (Homo sapiens, UniProt O00321 1-342); details: protein: recombinant; tags: N-terminal GST; dsDNA, one strand shown
T10 sequence: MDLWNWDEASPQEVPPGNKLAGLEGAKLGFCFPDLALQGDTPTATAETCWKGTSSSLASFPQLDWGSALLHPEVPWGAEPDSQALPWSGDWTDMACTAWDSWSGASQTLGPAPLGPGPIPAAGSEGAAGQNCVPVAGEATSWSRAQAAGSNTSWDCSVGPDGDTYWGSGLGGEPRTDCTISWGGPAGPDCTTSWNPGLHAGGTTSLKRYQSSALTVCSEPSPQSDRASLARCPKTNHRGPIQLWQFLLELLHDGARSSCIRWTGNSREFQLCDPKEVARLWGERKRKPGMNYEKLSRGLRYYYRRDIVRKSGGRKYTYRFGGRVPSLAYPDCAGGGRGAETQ
Outline: as §1

[17] = biological target: T11, ELF3 (Homo sapiens, UniProt P78545 1-371); details: protein: recombinant; tags: N-terminal GST; dsDNA, one strand shown
T11 sequence: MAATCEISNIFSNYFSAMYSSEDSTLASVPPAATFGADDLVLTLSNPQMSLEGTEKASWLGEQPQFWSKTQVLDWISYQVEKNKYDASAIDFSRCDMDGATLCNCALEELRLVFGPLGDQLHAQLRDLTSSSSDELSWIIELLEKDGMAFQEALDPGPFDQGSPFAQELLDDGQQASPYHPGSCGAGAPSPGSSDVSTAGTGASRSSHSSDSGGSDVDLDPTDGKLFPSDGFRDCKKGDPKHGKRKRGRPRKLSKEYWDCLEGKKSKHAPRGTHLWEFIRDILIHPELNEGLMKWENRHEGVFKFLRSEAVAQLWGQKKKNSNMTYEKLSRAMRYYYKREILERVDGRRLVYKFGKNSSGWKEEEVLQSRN
Outline: as §1

[18] = biological target: CRX (Homo sapiens, UniProt O43186 1-299); details: protein: recombinant; tags: N-terminal GST; dsDNA, one strand shown
Outline: as §1

[19] = biological target: ETV1 (Homo sapiens, UniProt P50549 1-477); details: protein: recombinant; tags: N-terminal GST; dsDNA, one strand shown
Outline: as §1

Sequence of ELF1 (P32519 whole entry): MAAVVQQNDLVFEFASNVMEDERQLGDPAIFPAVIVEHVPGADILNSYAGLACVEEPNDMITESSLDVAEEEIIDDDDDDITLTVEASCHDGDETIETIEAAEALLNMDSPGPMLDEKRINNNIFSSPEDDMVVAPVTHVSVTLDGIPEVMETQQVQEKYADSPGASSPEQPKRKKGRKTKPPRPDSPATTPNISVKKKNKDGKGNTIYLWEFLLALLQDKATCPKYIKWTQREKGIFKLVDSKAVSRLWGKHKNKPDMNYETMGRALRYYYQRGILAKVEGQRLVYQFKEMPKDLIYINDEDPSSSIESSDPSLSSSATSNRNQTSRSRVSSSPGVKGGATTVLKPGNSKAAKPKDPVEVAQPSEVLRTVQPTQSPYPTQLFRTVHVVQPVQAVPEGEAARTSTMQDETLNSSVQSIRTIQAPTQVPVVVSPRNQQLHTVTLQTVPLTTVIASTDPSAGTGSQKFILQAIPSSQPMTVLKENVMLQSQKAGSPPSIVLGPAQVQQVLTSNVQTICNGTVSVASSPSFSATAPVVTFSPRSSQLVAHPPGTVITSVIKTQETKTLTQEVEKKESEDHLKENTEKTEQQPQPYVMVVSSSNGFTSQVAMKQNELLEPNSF
Sequence of ELF4 (Q99607 whole entry): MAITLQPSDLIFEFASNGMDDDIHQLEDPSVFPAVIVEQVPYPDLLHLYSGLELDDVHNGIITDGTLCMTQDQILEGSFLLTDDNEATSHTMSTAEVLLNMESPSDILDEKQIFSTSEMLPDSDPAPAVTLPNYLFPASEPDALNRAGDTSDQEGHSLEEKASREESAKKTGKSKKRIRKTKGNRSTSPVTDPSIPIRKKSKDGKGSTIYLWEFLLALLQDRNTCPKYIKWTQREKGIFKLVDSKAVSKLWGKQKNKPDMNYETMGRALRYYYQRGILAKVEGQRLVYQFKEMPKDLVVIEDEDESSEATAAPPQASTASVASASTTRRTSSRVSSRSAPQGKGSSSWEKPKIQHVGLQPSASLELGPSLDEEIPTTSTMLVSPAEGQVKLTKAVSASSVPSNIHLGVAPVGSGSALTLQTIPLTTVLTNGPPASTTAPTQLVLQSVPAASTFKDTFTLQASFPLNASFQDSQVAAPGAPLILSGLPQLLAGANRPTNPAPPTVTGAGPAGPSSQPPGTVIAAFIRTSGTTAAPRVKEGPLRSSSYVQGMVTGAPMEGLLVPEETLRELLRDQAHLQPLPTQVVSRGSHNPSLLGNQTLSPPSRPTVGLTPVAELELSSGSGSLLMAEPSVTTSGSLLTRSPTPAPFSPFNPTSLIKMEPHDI
Sequence of CRX (O43186 whole entry): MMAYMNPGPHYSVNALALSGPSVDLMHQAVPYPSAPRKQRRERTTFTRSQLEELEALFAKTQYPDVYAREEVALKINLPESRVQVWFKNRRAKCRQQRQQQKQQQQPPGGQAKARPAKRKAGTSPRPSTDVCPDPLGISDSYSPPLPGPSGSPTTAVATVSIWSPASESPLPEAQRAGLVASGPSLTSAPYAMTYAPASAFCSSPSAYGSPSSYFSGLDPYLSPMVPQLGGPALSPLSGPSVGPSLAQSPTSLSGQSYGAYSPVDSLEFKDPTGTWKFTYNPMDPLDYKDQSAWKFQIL
Sequence of HSF1 (Q00613 whole entry): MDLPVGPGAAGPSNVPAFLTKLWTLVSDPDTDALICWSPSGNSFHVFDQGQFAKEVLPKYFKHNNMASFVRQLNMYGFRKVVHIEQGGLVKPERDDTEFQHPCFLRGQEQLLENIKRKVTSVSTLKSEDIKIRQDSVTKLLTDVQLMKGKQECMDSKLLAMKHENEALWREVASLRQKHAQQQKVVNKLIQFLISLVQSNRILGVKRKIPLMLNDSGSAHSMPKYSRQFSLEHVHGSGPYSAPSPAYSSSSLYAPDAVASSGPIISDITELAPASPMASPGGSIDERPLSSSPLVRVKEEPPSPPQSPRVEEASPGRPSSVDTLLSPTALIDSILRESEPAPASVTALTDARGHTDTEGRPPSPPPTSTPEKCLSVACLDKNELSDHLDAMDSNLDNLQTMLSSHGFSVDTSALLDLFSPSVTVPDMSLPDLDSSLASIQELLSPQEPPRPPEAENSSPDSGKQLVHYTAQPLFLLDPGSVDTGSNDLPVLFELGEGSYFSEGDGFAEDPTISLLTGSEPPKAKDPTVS
Sequence of ETV1 (P50549 whole entry): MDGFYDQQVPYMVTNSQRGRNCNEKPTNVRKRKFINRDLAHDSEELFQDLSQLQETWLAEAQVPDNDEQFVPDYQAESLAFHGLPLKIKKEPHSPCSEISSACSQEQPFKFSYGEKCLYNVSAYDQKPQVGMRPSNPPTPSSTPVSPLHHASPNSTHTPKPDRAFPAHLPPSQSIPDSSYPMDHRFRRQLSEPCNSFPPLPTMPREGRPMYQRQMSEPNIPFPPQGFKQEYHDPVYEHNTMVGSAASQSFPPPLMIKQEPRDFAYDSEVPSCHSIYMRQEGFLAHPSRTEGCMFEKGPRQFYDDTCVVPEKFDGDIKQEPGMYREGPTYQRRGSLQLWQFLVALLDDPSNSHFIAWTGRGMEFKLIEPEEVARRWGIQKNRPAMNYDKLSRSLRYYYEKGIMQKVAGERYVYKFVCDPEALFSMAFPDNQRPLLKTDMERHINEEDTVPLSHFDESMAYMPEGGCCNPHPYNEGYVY
Sequence of ETV5 (P41161 whole entry): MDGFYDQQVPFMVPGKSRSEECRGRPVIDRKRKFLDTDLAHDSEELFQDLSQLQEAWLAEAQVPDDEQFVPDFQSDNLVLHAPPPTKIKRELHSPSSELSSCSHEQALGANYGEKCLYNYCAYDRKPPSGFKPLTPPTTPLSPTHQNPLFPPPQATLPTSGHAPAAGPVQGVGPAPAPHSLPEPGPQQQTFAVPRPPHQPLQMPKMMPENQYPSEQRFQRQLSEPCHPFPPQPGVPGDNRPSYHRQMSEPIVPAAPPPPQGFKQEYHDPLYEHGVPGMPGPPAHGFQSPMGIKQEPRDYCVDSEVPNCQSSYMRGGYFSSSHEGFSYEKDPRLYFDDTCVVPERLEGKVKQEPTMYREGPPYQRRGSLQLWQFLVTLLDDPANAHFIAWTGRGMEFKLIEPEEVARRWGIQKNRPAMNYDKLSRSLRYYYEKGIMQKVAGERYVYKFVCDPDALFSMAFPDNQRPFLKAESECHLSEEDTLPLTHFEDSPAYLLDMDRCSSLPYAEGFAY
Sequence of SPIB (Q01892 whole entry): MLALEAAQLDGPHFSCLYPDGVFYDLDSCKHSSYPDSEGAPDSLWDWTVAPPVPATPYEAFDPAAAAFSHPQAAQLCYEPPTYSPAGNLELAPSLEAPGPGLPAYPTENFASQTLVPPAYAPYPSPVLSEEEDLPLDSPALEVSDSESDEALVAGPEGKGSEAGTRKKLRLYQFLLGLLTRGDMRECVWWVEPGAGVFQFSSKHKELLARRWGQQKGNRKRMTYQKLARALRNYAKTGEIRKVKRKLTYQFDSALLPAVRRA

With ATGCTC as the sequence, how does the binding signal [1] read?
The binding signal was 1.43 fold enrichment (6-mer frequency, TF over GST control).

And the binding signal [2]?
The binding signal was 1.31 fold enrichment (6-mer frequency, TF over GST control).

What about the binding signal [3] of the same sequence?
Its binding signal is 1.36 fold enrichment (6-mer frequency, TF over GST control).

What about the binding signal [4] of the same sequence?
Its binding signal is 1.34 fold enrichment (6-mer frequency, TF over GST control).

What about the binding signal [5] of the same sequence?
The binding signal was 1.36 fold enrichment (6-mer frequency, TF over GST control).

What about the binding signal [6] of the same sequence?
Its binding signal is 1.34 fold enrichment (6-mer frequency, TF over GST control).

And the binding signal [7]?
The binding signal was 1.41 fold enrichment (6-mer frequency, TF over GST control).

What about the binding signal [8] of the same sequence?
Its binding signal is 1.35 fold enrichment (6-mer frequency, TF over GST control).

And the binding signal [9]?
The binding signal was 1.27 fold enrichment (6-mer frequency, TF over GST control).

And the binding signal [10]?
The binding signal was 1.39 fold enrichment (6-mer frequency, TF over GST control).

What about the binding signal [11] of the same sequence?
Its binding signal is 1.41 fold enrichment (6-mer frequency, TF over GST control).

And the binding signal [12]?
The binding signal was 1.43 fold enrichment (6-mer frequency, TF over GST control).

What about the binding signal [13] of the same sequence?
Its binding signal is 1.47 fold enrichment (6-mer frequency, TF over GST control).

And the binding signal [14]?
Its binding signal is 1.46 fold enrichment (6-mer frequency, TF over GST control).

And the binding signal [15]?
Its binding signal is 1.32 fold enrichment (6-mer frequency, TF over GST control).

What about the binding signal [16] of the same sequence?
The binding signal was 1.37 fold enrichment (6-mer frequency, TF over GST control).

What about the binding signal [17] of the same sequence?
The binding signal was 1.47 fold enrichment (6-mer frequency, TF over GST control).

And the binding signal [18]?
The binding signal was 1.38 fold enrichment (6-mer frequency, TF over GST control).

And the binding signal [19]?
Its binding signal is 1.42 fold enrichment (6-mer frequency, TF over GST control).
